# In PubChem BioAssay AID720517 (National Center for Advancing Translational Sciences (NCATS), 2013):
# Inconclusive results are not listed. Entries that show only a call come without a potency. Calls of active or inactive are those of the source. Calls follow the shape of the dose curve; as a rule, active = well fitted activation curve with a large enough effect; inconclusive = small, poorly fitted or top-dose-only effect; inactive = flat fitted curve, though single readings scatter.
# Experiment: qHTS for Inhibitors of Cell Surface uPA Generation: FP59 Counterscreen for Cherry-picked Compounds
# Details: FP59 anthrax toxin cytotoxicity counterscreen, cells; series mostly up to 115 µM
# Potency is read from the fitted curve at half-maximal effect.
row,Structure (SMILES),Potency
1,Cc1ccc(C)c(S(=O)(=O)Nc2ccccc2C(=O)Nc2cc(C)on2)c1,inactive
2,Cc1ccc2cccc(OCCCOc3ccccc3CO)c2n1,inactive
3,CC1CCCN(C(=O)c2ccc(CNc3c(N4CCCCC4)c(=O)c3=O)cc2)C1 (centres undefined),inactive
4,CC(C)C[C@H]1CN([C@@H](CC(C)C)CN2CCCC2CN2C(=S)NC[C@@H]2Cc2ccc(O)cc2)C(=S)N1CC1CCCCC1 (some centres undefined),inactive
5,Cc1[nH]c2ccc(C(=O)OC(C)C(=O)NC3CCCCC3C)cc2c1C (centres undefined),inactive
6,C[n+]1c2cc(N)ccc2cc2ccc(N)cc21,inactive
7,Cc1ccccc1S(=O)Cc1ccc(C(=O)N2CCN(C(=O)c3ccco3)CC2)o1 (centres undefined),inactive
8,O=C(NCc1ccc(F)cc1)c1cc(S(=O)(=O)N2CCCCC2)ccc1N1CCOCC1,inactive
9,O=C(O)CNC(=S)N(Cc1ccccc1)Cc1cccnc1,inactive
10,COC(/C=C/Nc1ccc(Cl)cc1)=C(C#N)C#N,inactive
11,CCOC(=O)C1(CCOc2ccccc2)CCN(Cc2ccc(O)c(OC)c2)CC1,inactive
12,OC(COc1ccc(Br)cc1)CN1CCN(c2ccccc2)CC1 (centres undefined),inactive
13,Cc1cc(C)nc(NC(=O)CSc2nccc(C)n2)n1,inactive
14,COCCNC(=S)N(CCc1c(C)[nH]c2ccccc12)Cc1ccco1,inactive
15,O=C1NCCN1C(=O)N(c1ccccc1)c1ccccc1,inactive
16,O=C1OCC/C1=C\c1ccc(O)cc1,inactive
17,O=C(OCC(=O)N1CCOCC1)c1c(Cl)ccc(Cl)c1Cl,inactive
18,CC1(NC(=O)CSc2nnc(-c3c[nH]c4ccccc34)n2C2CC2)CCS(=O)(=O)C1 (centres undefined),inactive
19,Cc1cccc(C(=O)Nc2cc(=O)n(C)c(=O)n2C)c1,inactive
20,CC(C)(C)NC(=O)C(c1cccs1)N(C(=O)c1csnn1)c1ccccc1F (centres undefined),inactive
21,O=C(COc1ccc(C(=S)N2CCOCC2)cc1)N1CCOCC1,inactive
22,O=C(NC1CC1)C1CCCN(C(=O)NC2CCCCC2)C1 (centres undefined),inactive

row,Structure (SMILES),Potency
1,O=C(NC1CCCCC1)C(c1ccco1)N(C(=O)c1csnn1)c1cccc(Cl)c1 (centres undefined),inactive
2,COc1ccc(OC)c(S(=O)(=O)N2CCN(Cc3ccccc3)CC2)c1,inactive
3,Cc1ccc(C23CC4CC(CC(C(=O)NN)(C4)C2)C3)cc1,inactive
4,Cc1nn(-c2ccc(F)cc2)c(C)c1NS(=O)(=O)c1ccc(Cl)cc1,inactive
5,CCC1(CC)NC(=O)N(CC(=O)OCC(=O)c2cc(C)c(C)cc2C)C1=O,inactive
6,O=C(CCN1CCN(c2ccccc2F)CC1)Nc1ccc(F)cc1,inactive
7,C=CCn1c(SCCN2C(=O)c3ccccc3C2=O)nc2scc(-c3ccc(F)cc3)c2c1=O,inactive
8,Cc1ccsc1/C=C(\C#N)C(=O)NC1CCS(=O)(=O)C1 (centres undefined),inactive
9,O=[N+]([O-])c1cccc2c(N3CCOCC3)ccnc12,inactive
10,CCCCn1c(C2CCCCC2)nc2cc3[nH]c(=O)c(C(C)C)nc3cc21,inactive
11,COCCNC(=O)COCc1cc(-c2ccc3c(c2)OCO3)on1,inactive
12,Cc1[nH]c2ccccc2c1C(=O)C(C)OC(=O)c1ccccc1NCCO (centres undefined),inactive
13,CN(CC(=O)NCc1ccco1)CC(=O)Nc1c(Cl)cccc1Cl,inactive
14,CCc1nnc(NC(=O)CSc2nnnn2-c2cccc(C(C)=O)c2)s1,inactive
15,N#Cc1cccc(NC(=O)Cn2cnc(S(=O)(=O)N3CCOCC3)c2)c1,inactive
16,COC(=O)c1c(NC(=O)c2c(OC)cccc2OC)sc2c1C(C(=O)OC)CC2 (centres undefined),inactive
17,COc1ccc2[nH]cc(S(=O)(=O)c3ccc(C(C)C)cc3)c(=O)c2c1,inactive
18,Cc1cc(N)n(Cc2ccc(Cl)cc2)n1,inactive
19,COc1cccc(NC(=S)NCc2ccc3c(c2)cc(C)n3C)c1,inactive
20,CNC(=O)[C@@H]1CCC(=O)N1,inactive
21,Cc1nc(NC2CCCCC2)c2nnn(Cc3ccccc3Cl)c2n1,inactive
22,CCOCCCn1c(SCC(=O)Nc2cc(OC)ccc2OC)nc2ccccc2c1=O,inactive

row,Structure (SMILES),Potency
1,COc1ccc(C(=O)CC(=O)C(=O)Nc2ccccc2)cc1,inactive
2,CCc1nccn1CCC(=O)N1CCc2c([nH]c3ccccc23)C1CC(C)C (centres undefined),inactive
3,O=C(COC(=O)C1CC2C=CC1C2)NCc1ccccc1Cl (centres undefined),inactive
4,CC(=O)Nc1nc2ccccc2[nH]1,inactive
5,CCC(NC(=S)NCc1ccc(F)cc1)c1ccccc1 (centres undefined),inactive
6,CSCC[C@H](NC(=O)[C@H](Cc1ccccc1)n1c(=O)[nH]c2ccccc2c1=O)C(=O)N1CCC[C@H]1C(=O)O,inactive
7,COc1ccc(CNC(=O)C2CCC(CNS(=O)(=O)c3ccc(C)cc3)CC2)cc1 (centres undefined),inactive
8,Cc1ccc(Nc2nc(Cl)c(C=O)s2)cc1,inactive
9,O=C(Nc1ccc2c(c1)CCC2)Nc1ccc2c(c1)OCO2,inactive
10,COC(=O)C1=CN(Cc2ccc(F)cc2)C=C(C(=O)OC)C1c1ccc(O)c(OC)c1,inactive
11,COC(=O)C(CCSC)NC(=O)Cn1ncc2c(=O)oc3ccccc3c21 (centres undefined),inactive
12,CC(=O)Oc1ccccc1C(=O)Nc1ccccc1C(=O)N1CCCC1,inactive
13,COc1ccc(N(CN2C(=O)c3ccccc3C2=O)C(=O)C(C)C)cc1,inactive
14,Cc1cc(C)cc(NC(=O)COC(=O)CCn2c(C)csc2=O)c1,inactive
15,CCOc1ccc(-n2cnc3scc(-c4ccc(OC)c(OC)c4)c3c2=O)cc1,inactive
16,Cc1nc(N2CCN(c3ccc(Cl)cc3)CC2)[nH]c(=O)c1C,inactive
17,Cc1cc(C)n(C(=O)c2cccc([N+](=O)[O-])c2)n1,inactive
18,COc1cc(CN2CCN(S(=O)(=O)c3ccccc3)CC2)cc(OC)c1OC,inactive
19,Cc1ccn(CCC(=O)N2CCc3ccccc32)n1,inactive
20,COCc1cc(C)nc2sc(C(=O)Nc3nccs3)c(N)c12,inactive
21,N#C/C(N=Nc1ccccc1O)=N\Nc1ccccc1O,inactive
22,CCc1ccc(S(=O)(=O)NCCc2cn3cccc(C)c3n2)s1,inactive

row,Structure (SMILES),Potency
1,Cc1ccc(NS(=O)(=O)c2c(C)nc3sccn3c2=O)c(C)c1,inactive
2,O=C(NCC1CCCO1)c1c(O)c2cccc3c2n(c1=O)CCC3 (centres undefined),inactive
3,CC1Cc2nc(SCC(=O)Nc3ccc4c(c3)OCO4)n(-c3ccc(F)cc3)c(=O)c2S1 (centres undefined),inactive
4,COc1cc2c(cc1OC)CN(C(=O)c1ccc(-c3ccccc3)cc1)CC2,inactive
5,COc1ccc(N2CCN(S(=O)(=O)c3ccc4c(c3)NC(=O)CS4)CC2)cc1,inactive
6,Cc1cccc(CNc2ccc(C(CC(N)=O)NC(=O)c3cccc(Br)c3)cc2[N+](=O)[O-])c1 (centres undefined),inactive
7,O=C(NNC(=O)C1CC(c2cccs2)=NO1)Nc1ccccc1 (centres undefined),inactive
8,CS/C(=C\[N+](=O)[O-])Nc1ccccc1,inactive
9,CC1CC(=O)Nc2ccccc2N1C(=O)Cn1cnc2ccc(Br)cc2c1=O (centres undefined),inactive
10,COc1ccc(OC)c(NC(=O)C2CC2c2ccccc2)c1 (centres undefined),inactive
11,C=CS(=O)(=O)c1ccc(Oc2ccc(S(=O)(=O)C=C)cc2)cc1,52.1 µM (active)
12,CCS(=O)(=O)N1CCC(C(=O)NCc2ccc(OC)cc2OC)CC1,inactive
13,COc1ccc(C(=O)N[C@H](C(=O)NCc2cccs2)C(C)C)cc1,inactive
14,CCN(C1CCS(=O)(=O)C1)S(=O)(=O)c1ccc2ccccc2c1 (centres undefined),inactive
15,O=C(Nc1ccc(NC(=O)c2ccco2)c(Cl)c1)c1ccccc1,inactive
16,COc1ccccc1CN1CC(C(=O)NCc2cccc(C)n2)CCC1=O (centres undefined),inactive
17,CC1=NN(C(N)=S)C(=O)C1N=Nc1ccccc1C(=O)O (centres undefined),inactive
18,CC/C(=N\Nc1ccccc1[N+](=O)[O-])c1ccc(O)cc1,inactive
19,O=[N+]([O-])c1cccc(-c2noc(-c3cccs3)n2)c1,inactive
20,COc1cc(SC)ccc1C(=O)OCc1nc2ccsc2c(=O)[nH]1,inactive
21,O=C(NC[C@H]1CCCO1)c1cccc2c1C(=O)c1ccc(-c3ccc(F)cc3OCc3ccccc3)cc1S2(=O)=O,inactive
22,Cc1cnc(CNC(=O)CC2C(=O)NCCN2Cc2ccccc2C(F)(F)F)cn1 (centres undefined),inactive

row,Structure (SMILES),Potency
1,Cc1ccc(S(=O)(=O)N2CCN(C(=O)c3n[nH]c(=O)c4ccccc34)CC2)cc1,inactive
2,COc1ccc(C(=O)CC2(C(=O)O)CCCCC2)cc1,inactive
3,CCN(CC)CCNC(=O)/C(=C/c1cn(CC)c2ccccc12)NC(=O)c1cc(OC)c(OC)c(OC)c1,inactive
4,CC1=C(C(=O)OCc2ccccc2)C(c2cccc([N+](=O)[O-])c2)NC(=O)N1 (centres undefined),inactive
5,O=C(Nc1c(C(=O)O)oc2ccc(Br)cc12)c1ccccc1,inactive
6,CCOc1ccc(CCNC(=O)Cc2ccc(NC3=NC4CS(=O)(=O)CC4S3)cc2)cc1OCC (centres undefined),inactive
7,O=C(Cc1ccc(Cl)cc1)c1c[nH]c(C(=O)NCCCn2ccnc2)c1,inactive
8,O=C(O)CSc1nnc(COc2ccccc2)n1-c1ccccc1,inactive
9,Brc1ccsc1/C=N/Nc1ccccc1,inactive
10,COc1ccc(NS(=O)(=O)c2c(C)n(C)c(=O)n(C)c2=O)cc1OC,inactive
11,CC(C)NC(=O)CN1CCC(c2nc3ccccc3[nH]2)CC1,inactive
12,CC(CCc1ccccc1)NC(=O)c1ccc(NC(=O)c2cccc(Br)c2)cc1 (centres undefined),inactive
13,COC(C[C@H](O)[C@H](C)[C@@H](O)COCc1ccccc1)OC,inactive
14,CCCN1CCN(CC(=O)Nc2nncs2)CC1,inactive
15,O=C(O)C(Nc1nc(C(F)(F)F)nc2ccccc12)c1ccccc1 (centres undefined),inactive
16,CCOc1ncccc1C(=O)NCc1ccccc1Cl,inactive
17,CC(C)CN(C(=O)CN1CCC(C)CC1)c1c(N)n(CC(C)C)c(=O)[nH]c1=O,inactive
18,Cn1c(SCC(=O)NNC(=O)c2ccc(Br)cc2)nnc1-c1cccnc1,inactive
19,COC(=O)CSc1nc(N2CCOCC2)c2c(c1C#N)CCCC2,inactive
20,O=C(CCS(=O)(=O)c1ccc2c(c1)NC(=O)CS2)NCCc1ccc(Cl)cc1,inactive
21,C=CCOC(=O)C1=C[C@@H](c2coc3ccccc3c2=O)C[C@@H](OCc2ccc(CO)cc2)O1,inactive
